± gives the standard deviation of the averaged measurements. Targets with the largest changes are over-represented here; the source holds about 6,200 in all.
compound: Nc1ncnc2c1ncn2[C@@H]1O[C@H](COP(=O)(O)OP(=O)(O)NP(=O)(O)O)[C@@H](O)[C@H]1O [adenylyl imidodiphosphate]; test: NP40-soluble protein abundance relative to vehicle (solubility fold change) (ratio); higher = more soluble protein in presence of AMP-PNP; conditions: concentration: 4mM
Summary of the method: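 Crude Jurkat lysate, prepared by Dounce homogenisation, was exposed to eight concentrations from 0.1 to 10 mM for 10 min at room temperature and then 3 min at 37 °C. Solubilisation used 0.8% NP40 with benzonase for 60 min at 4 °C, followed by ultracentrifugation and TMT labelling of the supernatant for LC-MS/MS. After vsn normalisation of intensities, each value is the fold change against the detergent-processed vehicle within each replicate, across three independent experiments.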

Chain of UniProt Q13825 (Q13825 whole entry): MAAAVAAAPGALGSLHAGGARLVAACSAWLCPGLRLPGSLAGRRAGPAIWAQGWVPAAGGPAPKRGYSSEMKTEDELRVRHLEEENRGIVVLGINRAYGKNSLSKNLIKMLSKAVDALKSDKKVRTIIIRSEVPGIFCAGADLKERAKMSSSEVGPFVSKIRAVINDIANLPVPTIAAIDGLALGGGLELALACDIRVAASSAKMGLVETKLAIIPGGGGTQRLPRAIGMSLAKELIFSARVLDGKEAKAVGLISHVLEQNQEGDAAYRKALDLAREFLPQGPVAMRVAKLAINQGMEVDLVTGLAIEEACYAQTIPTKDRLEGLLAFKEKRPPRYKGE
Chain of UniProt Q7Z7H5 (Q7Z7H5 whole entry): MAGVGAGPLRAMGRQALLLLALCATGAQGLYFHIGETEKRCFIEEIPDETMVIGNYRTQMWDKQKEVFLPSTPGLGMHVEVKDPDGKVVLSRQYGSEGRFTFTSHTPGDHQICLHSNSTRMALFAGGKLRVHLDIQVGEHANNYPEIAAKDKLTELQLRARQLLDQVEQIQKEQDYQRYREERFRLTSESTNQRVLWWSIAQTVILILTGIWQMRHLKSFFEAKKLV
Chain of UniProt Q14444 (Q14444 whole entry): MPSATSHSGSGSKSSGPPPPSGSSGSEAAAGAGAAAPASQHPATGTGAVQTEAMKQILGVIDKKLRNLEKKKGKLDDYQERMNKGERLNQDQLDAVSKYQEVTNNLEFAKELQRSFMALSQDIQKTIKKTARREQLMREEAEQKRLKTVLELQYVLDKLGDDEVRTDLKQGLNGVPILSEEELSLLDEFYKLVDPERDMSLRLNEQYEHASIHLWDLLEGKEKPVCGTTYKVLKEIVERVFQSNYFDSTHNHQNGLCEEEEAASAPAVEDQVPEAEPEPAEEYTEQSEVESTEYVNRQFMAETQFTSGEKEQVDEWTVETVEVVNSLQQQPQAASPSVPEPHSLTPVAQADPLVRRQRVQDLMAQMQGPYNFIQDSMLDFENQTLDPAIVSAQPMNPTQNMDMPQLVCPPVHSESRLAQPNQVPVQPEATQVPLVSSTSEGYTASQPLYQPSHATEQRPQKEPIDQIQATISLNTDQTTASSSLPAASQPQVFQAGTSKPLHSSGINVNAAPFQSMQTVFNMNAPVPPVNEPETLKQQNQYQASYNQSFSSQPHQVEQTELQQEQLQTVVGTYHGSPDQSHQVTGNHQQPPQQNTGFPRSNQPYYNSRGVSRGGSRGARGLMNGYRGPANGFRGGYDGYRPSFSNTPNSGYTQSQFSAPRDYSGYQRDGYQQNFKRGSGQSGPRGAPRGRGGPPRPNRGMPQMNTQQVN
Chain of UniProt Q6UN15 (Q6UN15 whole entry): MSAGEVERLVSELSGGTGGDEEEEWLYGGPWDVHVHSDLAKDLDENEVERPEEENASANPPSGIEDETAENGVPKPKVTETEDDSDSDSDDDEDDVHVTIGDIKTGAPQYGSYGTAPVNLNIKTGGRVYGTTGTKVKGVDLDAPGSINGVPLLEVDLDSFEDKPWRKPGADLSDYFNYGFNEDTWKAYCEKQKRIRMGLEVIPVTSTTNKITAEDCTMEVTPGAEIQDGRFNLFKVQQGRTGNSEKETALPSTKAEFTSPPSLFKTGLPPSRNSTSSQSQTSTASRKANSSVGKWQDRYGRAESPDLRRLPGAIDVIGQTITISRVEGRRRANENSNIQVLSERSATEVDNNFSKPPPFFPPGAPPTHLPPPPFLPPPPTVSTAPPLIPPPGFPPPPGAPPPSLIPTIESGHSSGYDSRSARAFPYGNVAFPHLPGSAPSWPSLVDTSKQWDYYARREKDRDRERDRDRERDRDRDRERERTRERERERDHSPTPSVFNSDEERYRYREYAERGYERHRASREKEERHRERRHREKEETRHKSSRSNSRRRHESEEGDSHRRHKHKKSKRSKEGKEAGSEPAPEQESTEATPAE
Chain of UniProt Q13576 (Q13576 whole entry): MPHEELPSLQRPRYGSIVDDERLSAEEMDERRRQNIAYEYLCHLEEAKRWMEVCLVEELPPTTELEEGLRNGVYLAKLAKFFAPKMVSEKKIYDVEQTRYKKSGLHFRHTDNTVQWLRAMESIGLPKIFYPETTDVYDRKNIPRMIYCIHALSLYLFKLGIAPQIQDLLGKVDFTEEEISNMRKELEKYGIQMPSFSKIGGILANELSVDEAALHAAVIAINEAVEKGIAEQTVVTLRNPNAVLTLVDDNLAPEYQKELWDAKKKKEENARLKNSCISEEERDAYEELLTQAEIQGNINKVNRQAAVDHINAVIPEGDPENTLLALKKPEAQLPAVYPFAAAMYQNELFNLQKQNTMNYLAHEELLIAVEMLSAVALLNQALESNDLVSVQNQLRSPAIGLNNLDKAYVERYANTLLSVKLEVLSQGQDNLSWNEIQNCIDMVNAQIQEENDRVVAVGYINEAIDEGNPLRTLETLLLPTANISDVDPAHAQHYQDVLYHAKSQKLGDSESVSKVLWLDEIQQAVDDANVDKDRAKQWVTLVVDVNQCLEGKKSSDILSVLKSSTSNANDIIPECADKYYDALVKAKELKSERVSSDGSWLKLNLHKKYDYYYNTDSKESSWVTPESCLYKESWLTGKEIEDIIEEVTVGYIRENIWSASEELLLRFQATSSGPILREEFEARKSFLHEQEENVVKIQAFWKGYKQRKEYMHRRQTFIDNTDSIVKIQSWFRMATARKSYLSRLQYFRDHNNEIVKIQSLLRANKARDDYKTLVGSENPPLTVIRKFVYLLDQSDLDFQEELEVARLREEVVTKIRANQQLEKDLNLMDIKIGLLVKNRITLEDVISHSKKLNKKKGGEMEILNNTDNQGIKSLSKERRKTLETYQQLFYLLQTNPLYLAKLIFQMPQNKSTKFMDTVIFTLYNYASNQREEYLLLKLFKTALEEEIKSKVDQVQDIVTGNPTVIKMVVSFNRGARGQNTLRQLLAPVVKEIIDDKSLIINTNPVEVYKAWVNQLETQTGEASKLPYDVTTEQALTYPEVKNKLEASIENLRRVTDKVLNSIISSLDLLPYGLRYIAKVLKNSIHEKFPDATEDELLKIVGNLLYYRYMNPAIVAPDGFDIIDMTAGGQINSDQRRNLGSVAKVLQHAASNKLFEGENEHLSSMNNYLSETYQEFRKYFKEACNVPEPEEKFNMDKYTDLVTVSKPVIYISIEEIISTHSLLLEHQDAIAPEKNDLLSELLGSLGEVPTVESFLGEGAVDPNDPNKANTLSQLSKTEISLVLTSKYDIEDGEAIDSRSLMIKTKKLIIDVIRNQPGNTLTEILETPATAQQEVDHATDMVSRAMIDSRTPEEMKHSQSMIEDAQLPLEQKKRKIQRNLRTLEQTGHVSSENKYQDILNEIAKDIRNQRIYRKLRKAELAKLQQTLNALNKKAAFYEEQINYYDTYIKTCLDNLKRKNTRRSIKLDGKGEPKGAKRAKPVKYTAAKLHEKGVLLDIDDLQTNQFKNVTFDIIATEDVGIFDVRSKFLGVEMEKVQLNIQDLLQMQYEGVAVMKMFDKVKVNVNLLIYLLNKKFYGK
Chain of UniProt Q8TEQ0 (Q8TEQ0 whole entry): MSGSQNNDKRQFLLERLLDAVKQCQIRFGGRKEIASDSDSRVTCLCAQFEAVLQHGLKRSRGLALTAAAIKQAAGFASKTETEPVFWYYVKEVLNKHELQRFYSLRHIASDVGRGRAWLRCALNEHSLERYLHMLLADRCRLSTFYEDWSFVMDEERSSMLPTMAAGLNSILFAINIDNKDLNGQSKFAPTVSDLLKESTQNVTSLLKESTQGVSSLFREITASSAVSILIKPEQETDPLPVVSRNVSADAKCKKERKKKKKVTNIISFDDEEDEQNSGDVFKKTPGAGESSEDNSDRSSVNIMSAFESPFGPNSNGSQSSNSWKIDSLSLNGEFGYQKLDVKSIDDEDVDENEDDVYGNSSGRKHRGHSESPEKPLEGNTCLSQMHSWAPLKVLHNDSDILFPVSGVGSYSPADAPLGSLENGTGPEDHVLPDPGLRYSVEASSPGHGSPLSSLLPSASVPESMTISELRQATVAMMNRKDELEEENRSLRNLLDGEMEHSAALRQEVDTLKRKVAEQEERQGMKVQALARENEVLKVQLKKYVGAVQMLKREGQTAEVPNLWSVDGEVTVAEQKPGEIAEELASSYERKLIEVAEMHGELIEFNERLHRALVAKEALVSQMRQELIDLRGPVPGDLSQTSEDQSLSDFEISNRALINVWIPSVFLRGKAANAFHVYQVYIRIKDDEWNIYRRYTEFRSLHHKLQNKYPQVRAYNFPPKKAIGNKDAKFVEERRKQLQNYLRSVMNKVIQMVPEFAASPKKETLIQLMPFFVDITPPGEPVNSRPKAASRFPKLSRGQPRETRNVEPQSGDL
Chain of UniProt Q7L5Y1 (Q7L5Y1 whole entry): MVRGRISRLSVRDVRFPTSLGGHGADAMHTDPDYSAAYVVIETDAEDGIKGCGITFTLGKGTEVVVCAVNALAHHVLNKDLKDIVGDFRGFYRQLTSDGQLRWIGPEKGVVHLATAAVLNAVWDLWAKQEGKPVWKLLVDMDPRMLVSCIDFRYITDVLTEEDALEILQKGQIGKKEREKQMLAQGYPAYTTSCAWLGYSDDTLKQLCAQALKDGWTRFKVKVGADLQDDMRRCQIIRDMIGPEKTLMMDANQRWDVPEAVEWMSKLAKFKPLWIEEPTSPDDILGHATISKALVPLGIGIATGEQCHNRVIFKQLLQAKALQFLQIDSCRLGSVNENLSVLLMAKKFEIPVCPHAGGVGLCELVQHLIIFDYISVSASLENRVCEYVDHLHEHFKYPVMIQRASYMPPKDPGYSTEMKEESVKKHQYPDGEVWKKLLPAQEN
Chain of UniProt Q16594 (Q16594 whole entry): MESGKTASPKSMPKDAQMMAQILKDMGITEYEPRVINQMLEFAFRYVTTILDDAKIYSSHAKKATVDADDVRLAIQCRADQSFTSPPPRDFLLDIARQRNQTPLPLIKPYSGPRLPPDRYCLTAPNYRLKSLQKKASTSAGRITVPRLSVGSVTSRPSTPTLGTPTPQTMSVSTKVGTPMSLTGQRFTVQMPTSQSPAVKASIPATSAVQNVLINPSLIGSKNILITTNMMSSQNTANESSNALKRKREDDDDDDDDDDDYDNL

Target	NP40-soluble protein abundance
UniProt Q8TEQ0|Q8TEQ0-2	1.01 ± 0.029
UniProt Q14444|Q14444-2	1.16 ± 0.064
UniProt Q15056-2|Q15056	0.945 ± 0.14
TMED4 (UniProt Q7Z7H5)	0.99 ± 0.032
IQGAP2 (UniProt Q13576)	0.94 ± 0.051
UniProt Q13825|Q13825-2	1.04 ± 0.044
UniProt Q7L5Y1|Q7L5Y1-4|Q7L5Y1-5	1.007 ± 0.0081
ABHD11 (UniProt Q8NFV4)	1.04 ± 0.023
UniProt Q969T7|Q969T7-2	0.999 ± 0.029
ANKRD13A (UniProt Q8IZ07)	1.04 ± 0.029
TAF9 (UniProt Q16594)	1.01 ± 0.018
UniProt Q93074-2	1.06 ± 0.019
UniProt Q6UN15|Q6UN15-3	1.059 ± 0.0078
GTF3C6 (UniProt Q969F1)	1.04 ± 0.032
GATAD2B (UniProt Q8WXI9)	1.024 ± 0.0076
UniProt Q8IYB5-2|Q8IYB5-3	1.01 ± 0.031
UniProt Q6P6C2|Q6P6C2-1	1.22 ± 0.07
UniProt Q7L5N7|A0A087X0A3|Q7L5N7-2	0.979 ± 0.037

Target	NP40-soluble protein abundance
PPWD1 (UniProt Q96BP3)	1 ± 0.06
UniProt Q5M775|Q5M775-2|Q5M775-3|Q5M775-4|Q5M775-5	0.95 ± 0.05
OVCA2 (UniProt Q8WZ82)	1.01 ± 0.062
UniProt Q7L0J3|Q7L0J3-2	1.03 ± 0.031
URB2 (UniProt Q14146)	0.988 ± 0.013
MDC1 (UniProt Q14676)	1.49 ± 0.12
CBLL1 (UniProt Q75N03)	1.03 ± 0.045
UniProt Q684P5-2|Q684P5-3|Q684P5	0.997 ± 0.051
UniProt Q8WWW0|Q8WWW0-2	1.02 ± 0.018
ERCC6L (UniProt Q2NKX8)	0.993 ± 0.04
CCDC6 (UniProt Q16204)	0.979 ± 0.041
UniProt Q15365	1.04 ± 0.033
USP34 (UniProt Q70CQ2)	0.955 ± 0.026
UniProt Q71F23	1.03 ± 0.016
RHOT2 (UniProt Q8IXI1)	1.02 ± 0.03
THOC2 (UniProt Q8NI27)	1.63 ± 0.29
UniProt Q8IXQ5|Q8IXQ5-2|Q8IXQ5-5	0.974 ± 0.029
UniProt Q8WUB8|Q8WUB8-2|Q8WUB8-3|S5FZ81	1.07 ± 0.023

same assay, conditions: concentration: 6mM

Target	NP40-soluble protein abundance
UniProt Q8TEQ0|Q8TEQ0-2	0.98 ± 0.054
UniProt Q14444|Q14444-2	1.19 ± 0.13
UniProt Q15056-2|Q15056	0.94 ± 0.081
TMED4 (UniProt Q7Z7H5)	1.02 ± 0.036
IQGAP2 (UniProt Q13576)	0.944 ± 0.029
UniProt Q13825|Q13825-2	1.03 ± 0.015
UniProt Q7L5Y1|Q7L5Y1-4|Q7L5Y1-5	0.99 ± 0.04
ABHD11 (UniProt Q8NFV4)	0.995 ± 0.028
UniProt Q969T7|Q969T7-2	0.966 ± 0.025
ANKRD13A (UniProt Q8IZ07)	1.06 ± 0.061
TAF9 (UniProt Q16594)	1.01 ± 0.018
UniProt Q93074-2	0.971 ± 0.08
UniProt Q6UN15|Q6UN15-3	1.07 ± 0.053
GTF3C6 (UniProt Q969F1)	0.984 ± 0.018
GATAD2B (UniProt Q8WXI9)	1.01 ± 0.049
UniProt Q8IYB5-2|Q8IYB5-3	0.995 ± 0.038
UniProt Q6P6C2|Q6P6C2-1	1.24 ± 0.13
UniProt Q7L5N7|A0A087X0A3|Q7L5N7-2	0.99 ± 0.035

Reference: the supplement of paper PMC6411743
